Active and inactive are the calls of the source. Unless noted, how the calls were made is not given here.
Columns and labels:
[1] = HepG2 liver cancer cell viability effects, profiling panel, resazurin fluorescence, 24 h, PK04 Diversity Set (AID 1172); settings: higher = more signal
[2] = basal S. cerevisiae growth modulation, no modifier, primary screen, OD600, strain BY4716, 24 h, basal condition (AID 1173); settings: OD600, 24 h, higher = more signal, called active from +8 up or from −8 down
[3] = MM1S myeloma cell viability, profiling panel, resazurin fluorescence, basal, 24 h, PK04 Diversity Set (AID 1174); settings: higher = more signal, called active from +8 up or from −8 down;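 further: MM1S multiple myeloma cell line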
[4] = biological target: Dihydroorotate dehydrogenase (quinone), mitochondrial (Plasmodium falciparum (isolate 3D7)) (UniProt Q08210); assay: PfDHODH enzyme inhibitors, primary screen, biochemical, C-terminal His tag, absorbance 600 nm (AID 1175); settings: DCIP absorbance 600 nm, higher = more signal, called active from +8 up or from −8 down;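 further: recombinant parasite enzyme with a five histidine tag at its C terminus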
[5] = P. aeruginosa biofilm formation inhibitors, primary screen, strain PAO1, LB-PBS medium, absorbance 600 nm (AID 1176); settings: P. aeruginosa PAO1 growth/biofilm, A600, 12 h; higher = more signal
[6] = S. cerevisiae RM11-1a growth modifiers, primary screen, strain RM11-1a, OD600, basal, 24 h (AID 1177); settings: OD600, 24 h, higher = more signal, called active from +8 up or from −8 down;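 further: cultures grown under basal conditions with no added stressor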
[7] = E. coli acrAB mutant growth effects, primary screen, E. coli filamentation inducers, strain DRC39, OD650, 24 h (AID 1178); settings: higher = more signal, called active from +8 up or from −8 down;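 further: growth measured as culture turbidity by optical density at 650 nm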
[8] = E. coli acrAB mutant growth effects, primary screen, E. coli filamentation inducers, strain DRC39, OD650, 48 h (AID 1179);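 further: screen aims at cell division blockers that make cells filament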; settings: E. coli DRC39 delta-acrAB growth, higher = more signal, called active from +8 up or from −8 down
[9] = RPMI8226 myeloma cell viability, profiling panel, resazurin fluorescence, basal, 24 h, PK04 Diversity Set (AID 1180); settings: higher = more signal;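 further: RPMI8826 multiple myeloma cell line at 5000 cells per well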
[10] = biological target: E3 ubiquitin-protein ligase XIAP (Homo sapiens) (UniProt P98170); assay: XIAP binders, primary screen, biophysical, small-molecule microarray, fluorescence 635 nm (AID 1181); settings: small-molecule microarray binding, higher = more signal;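 further: score merges 667 nm emission and signal to noise over triplicate slides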
[11] = tested on: XIP peptide (Xip251-270) binding; assay: small-molecule binders of XIP peptide, primary screen, biochemical, small-molecule microarray, fluorescence 635/667 nm, 0.1 µg/mL protein (AID 1182); settings: fluorescent protein binding, 635 nm, higher = more signal, called active from +8 up or from −8 down
XIP peptide (Xip251-270) = assay: small-molecule binders of XIP peptide, primary screen, biochemical, small-molecule microarray, fluorescence 635/667 nm, 0.5 µg/mL protein (AID 1183); settings: small-molecule microarray binding, fluorescence 635 nm; higher = more signal
[12] = Plasmodium falciparum growth inhibition, primary screen, strain 3D7, DAPI fluorescence, 100 nL (AID 1184);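 further: parasites grown inside human red blood cells in medium with human serum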; settings: P. falciparum 3D7 growth, 3 d, higher = more signal
[13] = biological target: Homeobox protein Hox-A13 (Mus musculus) (UniProt Q62424); assay: inhibitors of HoxA13-DNA binding, primary screen, biochemical, fluorescence polarization, labeled oligonucleotide (AID 1185); settings: 15 min, higher = more signal, called active from +8 up or from −8 down
[14] = inhibitors of hydroxyurea-induced Chk1 phosphorylation, primary screen, imaging, HeLa, phospho-Chk1 antibody, percent positive cells (AID 1186); settings: hydroxyurea-induced phospho-Chk1 immunofluorescence imaging, higher = more signal
[15] = inhibitors of hydroxyurea-induced Chk1 phosphorylation, primary screen, imaging, HeLa, phospho-Chk1 nuclear intensity (AID 1187); settings: hydroxyurea-induced phospho-Chk1 immunofluorescence imaging, higher = more signal

Sequence of Dihydroorotate dehydrogenase (quinone), mitochondrial (Plasmodium falciparum (isolate 3D7)) (Q08210 whole entry, looked up): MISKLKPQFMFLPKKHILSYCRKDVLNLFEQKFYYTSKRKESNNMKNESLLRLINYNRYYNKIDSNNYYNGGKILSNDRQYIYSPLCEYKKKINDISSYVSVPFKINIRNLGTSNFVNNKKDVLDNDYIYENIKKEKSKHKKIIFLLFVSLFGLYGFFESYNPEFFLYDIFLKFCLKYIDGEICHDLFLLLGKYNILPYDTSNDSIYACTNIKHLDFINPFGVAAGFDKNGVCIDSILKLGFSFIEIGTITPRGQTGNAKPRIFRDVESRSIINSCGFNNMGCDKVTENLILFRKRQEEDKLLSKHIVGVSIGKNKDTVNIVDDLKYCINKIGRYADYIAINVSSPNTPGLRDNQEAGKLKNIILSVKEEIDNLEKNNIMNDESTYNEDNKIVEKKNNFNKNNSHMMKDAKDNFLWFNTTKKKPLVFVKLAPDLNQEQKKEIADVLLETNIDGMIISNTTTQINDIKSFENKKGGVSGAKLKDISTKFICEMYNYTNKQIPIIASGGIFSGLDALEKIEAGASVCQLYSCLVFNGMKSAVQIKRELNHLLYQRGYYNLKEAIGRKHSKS
Sequence of E3 ubiquitin-protein ligase XIAP (Homo sapiens) (P98170 whole entry, looked up): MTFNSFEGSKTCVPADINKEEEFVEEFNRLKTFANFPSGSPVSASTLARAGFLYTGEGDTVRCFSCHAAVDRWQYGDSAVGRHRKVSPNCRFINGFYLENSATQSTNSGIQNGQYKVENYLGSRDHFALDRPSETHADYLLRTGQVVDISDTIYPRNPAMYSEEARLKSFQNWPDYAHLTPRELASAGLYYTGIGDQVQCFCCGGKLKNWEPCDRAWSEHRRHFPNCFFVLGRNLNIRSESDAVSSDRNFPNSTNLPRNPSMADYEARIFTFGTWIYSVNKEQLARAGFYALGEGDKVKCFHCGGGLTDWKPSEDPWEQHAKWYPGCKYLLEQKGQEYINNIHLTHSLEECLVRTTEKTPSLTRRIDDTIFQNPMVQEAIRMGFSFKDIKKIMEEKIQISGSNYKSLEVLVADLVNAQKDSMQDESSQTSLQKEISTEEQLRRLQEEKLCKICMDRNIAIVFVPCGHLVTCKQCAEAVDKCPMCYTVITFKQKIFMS
Sequence of Homeobox protein Hox-A13 (Mus musculus) (Q62424 whole entry, looked up): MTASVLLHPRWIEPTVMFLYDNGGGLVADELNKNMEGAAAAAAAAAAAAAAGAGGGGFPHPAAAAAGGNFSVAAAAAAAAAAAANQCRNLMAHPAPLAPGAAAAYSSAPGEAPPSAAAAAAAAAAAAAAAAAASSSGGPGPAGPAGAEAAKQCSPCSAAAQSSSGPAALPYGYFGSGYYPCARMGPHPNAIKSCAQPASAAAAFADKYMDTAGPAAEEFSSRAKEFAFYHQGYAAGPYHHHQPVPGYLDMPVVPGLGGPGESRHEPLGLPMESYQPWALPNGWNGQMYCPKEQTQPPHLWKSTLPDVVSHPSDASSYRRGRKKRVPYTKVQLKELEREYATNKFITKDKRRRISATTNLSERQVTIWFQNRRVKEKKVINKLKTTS

| Compound | z-score [1] | z-score [2] | z-score [3] | composite z-score [4] | z-score [5] | z-score [6] | z-score [7] | z-score [8] | z-score [9] | composite z-score [10] | composite z-score [11] | composite z-score (XIP peptide (Xip251-270)) | z-score [12] | z-score [13] | z-score [14] | z-score [15] |
| --- | --- | --- | --- | --- | --- | --- | --- | --- | --- | --- | --- | --- | --- | --- | --- | --- |
| COc1cc(CO)ccc1OC(C)=O | -0.386 | -0.277 (inactive) | -0.779 (inactive) | -1.75 (inactive) | -0.248 (inactive) | -1.18 (inactive) | 0.35 (inactive) | 0.915 (inactive) | -0.927 | -0.17 | -0.152 (inactive) | 0.383 | 0.186 | 0.472 (inactive) | -0.111 (inactive) | 0.0389 (inactive) |
| CC(C)(C)OC(=O)CC[C@@]1(C(=O)O)N=C(c2ccc(OCCCO)cc2)O[C@@H]1c1ccccc1N=[N+]=[N-] | 0.166 | 0.523 (inactive) | -0.789 (inactive) | 0.0016 (inactive) | 0.659 (inactive) | 0.0589 (inactive) | 0.428 (inactive) | 0.367 (inactive) | -0.105 | -0.187 | 1.37 (inactive) | -0.333 | 0.603 | -5.2 (inactive) | -0.157 (inactive) | -0.51 (inactive) |
| CCCN1C(=O)[C@@]2(CCC(=O)OC(C)(C)C)N=C(c3ccc(OCCCO)cc3)O[C@H]2c2ccccc21 | 0.803 | -1 (inactive) | -1.86 (inactive) | -0.0393 (inactive) | 0.717 (inactive) | 0.992 (inactive) | 0.923 (inactive) | 0.178 (inactive) | -3.16 | 0.0223 | 0.317 (inactive) | 0.563 | -2.31 | -3.53 (inactive) | -0.0458 (inactive) | 0.261 (inactive) |
| O=C1[C@]2(CO)C=C(Br)[C@@H](C[C@@H]2c2ccccc2)[C@@]12CO2 | 1.09 | -4.57 (inactive) | -0.0768 (inactive) | -0.172 (inactive) | -0.884 (inactive) | 0.184 (inactive) | 0.613 (inactive) | 0.585 (inactive) | -0.333 | -0.102 | -0.0567 (inactive) | 0.0525 | 0.808 | -2.52 (inactive) | -0.0932 (inactive) | -0.0264 (inactive) |
| COc1cc(C(O)C2C=CC3C(=O)N(c4ccccc4)C(=O)C3N2Nc2ccc(C#N)cc2)cc(OC)c1OC (centres undefined) | -1.28 | -2.44 (inactive) | -1.62 (inactive) | 0.198 (inactive) | 1.36 (inactive) | -0.343 (inactive) | -0.914 (inactive) | -0.386 (inactive) | -0.919 | 0.0819 | 1.42 (inactive) | 0.906 | 0.162 | -4.55 (inactive) | 0.859 (inactive) | 0.668 (inactive) |
| CCCCCN1CC=CC23O[C@@H]4/C=C\CCC(C)OC(=O)C4[C@H]2C(=O)N(CCCCCO)[C@@H]3C1=O (some centres undefined) | 0.58 | -1.12 (inactive) | 0.699 (inactive) | 0.121 (inactive) | 0.357 (inactive) | -1.01 (inactive) | 0.683 (inactive) | 0.389 (inactive) | 0.522 | -0.144 | -0.263 (inactive) | 0.0185 | -1.24 | -4.05 (inactive) | -0.464 (inactive) | 0.131 (inactive) |
| CC(C)(C)OC(=O)CC[C@@]1(C(=O)NCCN2CCOCC2)N=C(c2ccc(OCCCO)cc2)O[C@@H]1c1ccccc1 | -0.781 | -0.712 (inactive) | 0.596 (inactive) | -0.317 (inactive) | -0.347 (inactive) | 0.572 (inactive) | 1.15 (inactive) | 1.32 (inactive) | 0.641 | 0.228 | 1.38 (inactive) | 0.825 | 0.248 | -4.84 (inactive) | -0.396 (inactive) | -0.395 (inactive) |
| Cc1cc(C)cc(N2C(=O)CS(=O)(=O)C2c2cccc([N+](=O)[O-])c2)c1 (centres undefined) | -0.0507 | -0.658 (inactive) | -0.208 (inactive) | -2.1 (inactive) | -0.407 (inactive) | -0.438 (inactive) | 0.899 (inactive) | 1.04 (inactive) | -0.194 | -0.22 | 2.64 (inactive) | 0.0376 | 0.494 | -0.0181 (inactive) | -0.0327 (inactive) | 0.353 (inactive) |
| CC(=O)Nc1cc(Br)ccc1C(=O)O | -0.128 | 0.311 (inactive) | 0.161 (inactive) | -0.398 (inactive) | -0.103 (inactive) | -0.129 (inactive) | -0.141 (inactive) | -0.535 (inactive) | 0.357 | -0.239 | 1.16 (inactive) | 0.53 | 1.96 | 0.273 (inactive) | 0.1 (inactive) | 0.0714 (inactive) |
| CC(=O)NCCCC[C@@H]1NC(=O)[C@H]2C[C@@H](C(=O)NCCCCCC[N+](C)(C)C)[C@@H](c3cccc(OCCO)c3)N2C1=O | 1.04 | -0.458 (inactive) | 0.56 (inactive) | -1.75 (inactive) | 3.45 (inactive) | -0.718 (inactive) | -0.47 (inactive) | -0.711 (inactive) | 0.0647 | 0.0871 | 1.87 (inactive) | 0.893 | -1.26 | -4.59 (inactive) | -0.372 (inactive) | -0.255 (inactive) |
| O=C(CS)NCCCCCCNC(=O)[C@H]1C[C@H]2C(=O)NCC(=O)N2[C@H]1c1ccc(O)cc1 | -0.0808 | 0.309 (inactive) | -0.722 (inactive) | -0.864 (inactive) | 0.395 (inactive) | -0.14 (inactive) | -0.389 (inactive) | -0.405 (inactive) | -0.521 | 0.102 | 0.545 (inactive) | 0.832 | 0.509 | -2.43 (inactive) | 0.419 (inactive) | 0.37 (inactive) |
| C=CCC(OC(C)=O)[C@@H]1[C@@H](N(Cc2ccc(-c3ccccc3)cc2)C(=O)Cc2ccc(F)cc2)c2cc(OCCCO)ccc2N1C(=O)c1ccc2ccccc2n1 (some centres undefined) | 1.29 | -0.186 (inactive) | 1.08 (inactive) | -0.203 (inactive) | -0.619 (inactive) | -0.452 (inactive) | 0.918 (inactive) | 0.761 (inactive) | 0.893 | 0.103 | -0.517 (inactive) | -0.32 | -1.35 | -1.5 (inactive) | 0.344 (inactive) | -0.0849 (inactive) |
| COc1ccc(C#Cc2ccc3c(c2)[C@]2(C(=O)N3)[C@H](C(=O)NC[C@H](O)c3ccccc3)[C@H]3C(=O)O[C@H](c4ccccc4)[C@H](c4ccccc4)N3[C@@H]2c2ccccc2OCCO)cc1 | -1.62 | 1.32 (inactive) | -4.48 (inactive) | -0.0131 (inactive) | 2.4 (inactive) | 2.27 (inactive) | -0.444 (inactive) | -0.849 (inactive) | -5.2 | 0.0297 | 0.0376 (inactive) | 0.881 | -1.01 | -2.33 (inactive) | -0.166 (inactive) | -0.118 (inactive) |
| COc1ccc([Si](C)(C)[C@@H]2[C@@H](CCn3cc([C@H](O)c4ccccc4)nn3)O[C@]3(C(=O)N(Cc4ccc(N5C(=O)c6cccc7cccc5c67)cc4)c4ccccc43)[C@H]2C)cc1 | -0.651 | -0.349 (inactive) | -1.66 (inactive) | -0.609 (inactive) | 0.65 (inactive) | -0.0915 (inactive) | 0.954 (inactive) | 0.453 (inactive) | -1.01 | -0.157 | 1.02 (inactive) | 0.182 | -2.8 | 0.474 (inactive) | -0.506 (inactive) | -0.524 (inactive) |
| [N-]=[N+]=NCc1ccccc1C[C@]1(C(=O)O)N=C(c2ccc(OCCCO)cc2)O[C@H]1c1ccccc1CN=[N+]=[N-] | 0.924 | -3.5 (inactive) | 0.349 (inactive) | -2.16 (inactive) | 0.563 (inactive) | -1.05 (inactive) | 0.279 (inactive) | -0.717 (inactive) | -0.0479 | -0.139 | 0.218 (inactive) | 0.746 | -0.507 | -4.69 (inactive) | -0.0136 (inactive) | 0.306 (inactive) |
| COCC(=C=CC[C@@H](O)c1ccc(CO)o1)CCO | 0.59 | -3.07 (inactive) | 0.698 (inactive) | -9.96 (active) | 0.862 (inactive) | -3.85 (inactive) | 1.13 (inactive) | 1.1 (inactive) | 0.529 | 0.116 | 0.848 (inactive) | 0.344 | -1.61 | -3.24 (inactive) | -1 (inactive) | -0.68 (inactive) |
| CCCC[C@@H]1C[C@H]1[C@@H](NC(=O)c1ccc(-c2ccccc2)cc1)c1ccc(-c2ccccc2)cc1 | 0.543 | -0.498 (inactive) | -0.271 (inactive) | -1.12 (inactive) | 0.315 (inactive) | 0.0066 (inactive) | -0.836 (inactive) | -1.19 (inactive) | -0.0454 | 0.359 | 0.0014 (inactive) | -0.532 | -1.05 | -1.24 (inactive) | 0.558 (inactive) | 0.394 (inactive) |
| COC(=O)c1c(CC[C@@H](CO)NC(=O)N[C@@H](Cc2ccccc2)Cn2cc(C3(O)CCCCC3)nn2)oc(C(C)=O)c1C(=O)OC | -0.172 | -3.95 (inactive) | 1.37 (inactive) | -4.08 (inactive) | -0.452 (inactive) | -2.6 (inactive) | 1.05 (inactive) | 0.874 (inactive) | 0.428 | 0.0762 | 0.295 (inactive) | 0.536 | -2.48 | -5.32 (inactive) | -0.0682 (inactive) | -0.145 (inactive) |
| CCOC(=O)C1=CC[C@@H](c2ccccc2Cl)N(S(=O)(=O)c2ccc(C)cc2)C1 | -0.358 | -1.65 (inactive) | 0.0161 (inactive) | -0.978 (inactive) | -0.308 (inactive) | -0.24 (inactive) | -0.203 (inactive) | 1.03 (inactive) | -1.37 | -0.0115 | 0.792 (inactive) | 0.488 | -2.06 | -2.78 (inactive) | -1.55 (inactive) | -1.77 (inactive) |

Source: PubChem BioAssay
